In all, about 360,000 compounds went through this assay and about 9,100 (2.5%) were called active. Inconclusive results (about 4%) are left out. The sample holds actives, similar compounds and a random draw of the others, so the mix is not that of the screen. Cut-off read from the data, not from the text of the source: active = max response below about -50%; inconclusive = no clear call, values can overlap the other calls; inactive = above that.
biological target: D(3) dopamine receptor (Homo sapiens) (UniProt P35462); test: qHTS of D3 Dopamine Receptor Antagonist: qHTS; conditions: D3R cells, DiscoveRx beta-arrestin luminescence, antagonist mode; active compounds read low
Description: D3 DARs represent a very important target for the treatment of several neuropsychiatric disorders. Indeed, one of the most promising therapeutic applications for the D3 DAR is in the area of addiction and related disorders. […] These findings have been observed with a number of addictive substances including cocaine, amphetamine, nicotine, and alcohol. […] Antagonism of the D3 DAR may also be therapeutic in the treatment of schizophrenia or psychosis. […] Since the D3 DAR is expressed in areas of the CNS associated with the control of mood and emotion, it has been hypothesized that selective antagonism of the D3 DAR may be effective in treating psychosis without inducing the motor side effects typically seen with D2 DAR antagonists.
This part of the project aims to discover novel antagonist.
NIH Chemical Genomics Center [NCGC]
NIH Molecular Libraries Probe Centers Network [MLPCN]
Assay Submitter (PI): David Sibley, NINDS
Freshly passaged cells are plated in 1536 well white, solid bottom plates at a density of 1500 cells/well in 3microl of complete media. After an overnight incubation at 37 degrees C in 5% CO2, cells are loaded with 23nl of test compound from the compound library (as well as dopamine controls) using a 1536 pintool and incubated at 37 degrees C for 90 minutes. Two microliters of DiscoveRx reagent is then added to all cells, and they are incubated for an additional 30 - 60 minutes at room temperature. Following incubation, luminescence is measured on a ViewLux CCD-based luminometer reader using a 20 sec exposure time.
% is set by controls: 0 for no effect and ±100 for the full control effect.

Chain of D(3) dopamine receptor (Homo sapiens) (P35462 whole entry, looked up): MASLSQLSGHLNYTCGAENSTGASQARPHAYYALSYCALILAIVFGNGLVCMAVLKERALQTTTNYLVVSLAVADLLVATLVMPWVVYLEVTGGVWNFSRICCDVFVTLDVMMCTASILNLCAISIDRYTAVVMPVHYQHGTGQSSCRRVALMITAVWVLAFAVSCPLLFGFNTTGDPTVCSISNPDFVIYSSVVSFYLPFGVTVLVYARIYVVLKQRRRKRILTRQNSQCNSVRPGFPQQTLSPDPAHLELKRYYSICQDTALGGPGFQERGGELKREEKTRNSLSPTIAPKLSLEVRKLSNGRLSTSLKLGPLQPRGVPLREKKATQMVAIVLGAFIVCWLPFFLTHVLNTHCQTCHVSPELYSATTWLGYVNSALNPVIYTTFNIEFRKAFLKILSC

Max response, negative = inhibition, active:
O=C(Cn1cnc2c(nnn2-c2ccccc2)c1=O)N1CCC(Cc2ccccc2)CC1 -67.4%
C/C(=N\NS(=O)(=O)c1cccc([N+](=O)[O-])c1)c1cc2ccccc2o1 -65.1%
CCOc1ccccc1NC(=O)Nc1cc(OC)ccc1OC -69.8%
CC(=O)c1cc2c(cc1NC(=O)CN1CCCCCC1)OCO2 -65%

Max response, negative = inhibition, inactive:
O=C(c1ccccc1)N1CCN(c2cc(-c3ccccc3)nc3cc(-c4cccc(Cl)c4)nn23)CC1 14.3%
CC(=O)Nc1cccc(Nc2ccc(C#N)cc2)c1 1.07%
Cc1cccc(C(=O)NC2CCN(CC(=O)Nc3cccc(Cl)c3)CC2)c1 -13.9%
CCCCCCCCN1C(=O)[C@H](CC(=O)NCC23CC4CC(CC(C4)C2)C3)C[C@@]2(C(=O)OC)CCCCC=C12 9.16%
CCc1ccc(OCC(O)CN2CCN(CCO)CC2)cc1 (centres undefined) 18.7%
O=C(CN1CCN(C(=O)c2cccc(F)c2)CC1)Nc1ccccc1F 137%
Cc1ccc(-c2cnc(C(O)c3cc(Cl)cc(Cl)c3)[nH]2)cc1 (centres undefined) 17.6%
CC1=C(C(=O)N(C)C)CC(CC(=O)NCCN2CCOCC2)C(=O)N1Cc1ccccc1 (centres undefined) -7.58%
CCC(=O)N1CCCC1(C)C(=O)Nc1ccc2c(c1)CCN2C(C)=O (centres undefined) 19.1%
CCc1nc2ccc(C(=O)NCCNC(C)=O)cn2c1N(CC)Cc1cccc(Br)c1 48.8%
COc1cc(CNCc2ccc(OC)c3ccccc23)cc(OC)c1OC 4.84%
Cc1ccc(NC(=S)N(CCCN2CCCC2)Cc2cccn2Cc2ccc(Cl)cc2)cc1 -19%
COc1ccccc1C(=O)Nc1ccc(NC(=O)c2ccco2)c(C)c1 2.58%
O=c1cc(CN2CCCCCCC2)c2c(ccc3ccccc32)o1 5.7%
CC(=O)C1=CCC(c2ccccc2)N(S(=O)(=O)c2ccc(C)cc2)C1 (centres undefined) 0%
Cc1cc2nc(-c3ccc(F)cc3)c(Cc3ccsc3)n2c(C)c1Br 28.2%
Cc1cc(C)n2c(NCc3ccccc3)c(CC(C)C)nc2n1 5.03%
COC(=O)CCCCC1=CCC2C(=O)C=C(O)C2C1 (centres undefined) 0%
Cc1cc(OC(C)C(=O)NC2CC(C)(C)NC(C)(C)C2)c2c(C)cc(=O)oc2c1 (centres undefined) 7.98%
O=S1(=O)CC(N2CCN(CCO)CC2)CN1C1CCCC1 (centres undefined) 8.42%
